For nine compounds, growth inhibition results are on record in PubChem BioAssay (NCI).

The nature of test [1]: NCI Yeast Anticancer Drug Screen. Data for the rad50 strain (AID 155).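 Also: 0% = growth of vehicle-only cultures of the same strain.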 The following applies: S. cerevisiae rad50 strain growth inhibition, hits give high values. The method in brief: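 Inhibition values express reduced yeast growth in compound-treated cultures relative to vehicle-treated controls.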
The nature of test [2]: NCI Yeast Anticancer Drug Screen. Data for the mec2-1 strain (AID 157). The settings on record: S. cerevisiae mec2-1 strain, hits give high values. The method in brief:
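Strain: mec2-1 (DNA repair/cell cycle alteration). Compound exposure, then growth measured; inhibition expressed relative to vehicle.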

Test [3] is described as follows: NCI Yeast Anticancer Drug Screen. Data for the sgs1 mgt1 strain (AID 161).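 Also: 0% = growth of cultures given vehicle only.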 The following applies: S. cerevisiae sgs1 mgt1 strain, hits give high values. The method, boiled down:
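Mutant yeast exposed to compound; growth scored against vehicle-only wells.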

The nature of test [4]: NCI Yeast Anticancer Drug Screen. Data for the cln2 rad14 strain (AID 165).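 Also: 0% = growth equal to vehicle treated cultures.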 The settings on record: S. cerevisiae cln2 rad14 strain, hits give high values. The method in brief:
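Compounds are applied to the cln2 rad14 yeast strain, and growth is then compared with that of vehicle-treated cultures to give inhibition.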

Test [5] is described as follows: NCI Yeast Anticancer Drug Screen. Data for the bub3 strain (AID 167). The following applies: S. cerevisiae bub3 mutant strain, hits give high values. The method, boiled down:
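Steps: expose the mutant yeast strain to compound; grow alongside vehicle-treated cultures; measure growth; express inhibition against the vehicle cultures.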

Test [6] in a line: NCI Yeast Anticancer Drug Screen. Data for the mlh1 rad18 strain (AID 175). The settings on record: S. cerevisiae mlh1 rad18 strain growth inhibition, hits give high values. The method in brief:
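Read-out is yeast growth inhibition, calculated against vehicle-only controls. The compound was applied to a strain engineered with DNA damage repair alterations.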

Where [7] appears, read: at 5.0 µM (retest, dose inferred, filed as 0.5).
[8] abbreviates: at 50.0 µM (retest, dose inferred, filed as 5.0).

SMILES strings stand for the structures. This is part of a sample that, as a whole, favours compounds with a hit. Of some 79,000 tested, about 15% had one in any assay. Values without a mark were called inactive. The source made the active and inactive calls. Rule as the data show it: active = growth inhibition above about 70%; inactive = the rest.

Regarding `c1ccc(B2OC(c3ccccc3)C(c3ccccc3)O2)cc1` (configuration not stated), the growth inhibition is -19% in test [1] (setting [7]); -12% in test [1] (setting [8]); 3.35% in test [1] (at 50.0 µM); -18% in test [2] (setting [7]); -21% in test [2] (setting [8]); -0.45% in test [2] (at 50.0 µM). Also, the growth inhibition is -7% in test [3] (setting [7]); -9% in test [3] (setting [8]); 10.8% in test [3] (at 50.0 µM); 24% in test [4] (setting [7]); 7% in test [4] (setting [8]); 5.85% in test [4] (at 50.0 µM). In addition, the growth inhibition in test [5] (setting [7]) was -4%; in test [5] (setting [8]), -3%; in test [5] (at 50.0 µM), 11.2%; in test [6] (setting [7]), -13%; in test [6] (setting [8]) it was 9%; in test [6] (at 50.0 µM), 8.85%.

`Cc1ccc(O)c(C(c2cc(C)ccc2O)c2ccccc2Cl)c1`: the growth inhibition in test [1] (setting [7]) was 96% (active); in test [1] (setting [8]), 99% (active); in test [1] (at 50.0 µM) it was 98.2% (active); in test [2] (setting [7]), 95% (active); in test [2] (setting [8]), 99% (active); in test [2] (at 50.0 µM), 99.5% (active). Further, the growth inhibition was 91% (active) in test [3] (setting [7]); 99% (active) in test [3] (setting [8]); 99.2% (active) in test [3] (at 50.0 µM); 98% (active) in test [4] (setting [7]); 99% (active) in test [4] (setting [8]); 98.6% (active) in test [4] (at 50.0 µM). Besides, the growth inhibition in test [5] (setting [7]) is 85% (active); in test [5] (setting [8]), 99% (active); in test [5] (at 50.0 µM), 98.5% (active); in test [6] (setting [7]), 97% (active); in test [6] (setting [8]), 95% (active); in test [6] (at 50.0 µM) it was 99% (active).

Take `Cc1c(N2CCCC2)cc2c(c1NC(=O)c1ccccc1Cl)C(C)(C)CC2(C)C`: the growth inhibition in test [1] (setting [7]) was 11%; in test [1] (setting [8]), 95% (active); in test [1] (at 50.0 µM) it was 82.8% (active); in test [2] (setting [7]) it was -2%; in test [2] (setting [8]), 89% (active); in test [2] (at 50.0 µM), 59.5%. For the same compound, the growth inhibition is 20% in test [3] (setting [7]); 85% (active) in test [3] (setting [8]); 73.2% (active) in test [3] (at 50.0 µM); 0% in test [4] (setting [7]); 91% (active) in test [4] (setting [8]); 79.3% (active) in test [4] (at 50.0 µM). In addition, the growth inhibition is 10% in test [5] (setting [7]); 80% (active) in test [5] (setting [8]); 90.7% (active) in test [5] (at 50.0 µM); 22% in test [6] (setting [7]); 91% (active) in test [6] (setting [8]); 80.2% (active) in test [6] (at 50.0 µM).

Consider `Cc1c(Cl)ccc(O)c1[N+](=O)[O-]`, for which the growth inhibition is 2% in test [1] (setting [7]); 87% (active) in test [1] (setting [8]); 91.6% (active) in test [1] (at 50.0 µM); 2% in test [2] (setting [7]); 86% (active) in test [2] (setting [8]); 91.7% (active) in test [2] (at 50.0 µM). Further, the growth inhibition was 3% in test [3] (setting [7]); 82% (active) in test [3] (setting [8]); 96.1% (active) in test [3] (at 50.0 µM); 2% in test [4] (setting [7]); 75% (active) in test [4] (setting [8]); 84.8% (active) in test [4] (at 50.0 µM). Further, the growth inhibition in test [5] (setting [7]) is 5%; in test [5] (setting [8]), 93% (active); in test [5] (at 50.0 µM), 88.8% (active); in test [6] (setting [7]) it was -1%; in test [6] (setting [8]) it was 97% (active); in test [6] (at 50.0 µM), 94% (active).

With `CCCCCCC(O)(CCCCCC)CCCCCC`, the growth inhibition in test [1] (setting [7]) was -1%; in test [1] (setting [8]), -34%; in test [1] (at 50.0 µM) it was 83.3% (active); in test [2] (setting [7]), -3%; in test [2] (setting [8]), -34%; in test [2] (at 50.0 µM), 32.8%. Besides, the growth inhibition in test [3] (setting [7]) was -3%; in test [3] (setting [8]), -31%; in test [3] (at 50.0 µM), 42.8%; in test [4] (setting [7]) it was 1%; in test [4] (setting [8]), -41%; in test [4] (at 50.0 µM), 23.9%. Also, the growth inhibition was 0% in test [5] (setting [7]); -12% in test [5] (setting [8]); 5.3% in test [5] (at 50.0 µM); 1% in test [6] (setting [7]); -31% in test [6] (setting [8]); 44.1% in test [6] (at 50.0 µM).

On to `NC(=O)c1c(Cl)nc2n1CCS2`, for which the growth inhibition in test [1] (setting [7]) is 1%; in test [1] (setting [8]), 0%; in test [1] (at 50.0 µM) it was 13.8%; in test [2] (setting [7]), 0%; in test [2] (setting [8]), -2%; in test [2] (at 50.0 µM), -17.4%. Moreover, the growth inhibition in test [3] (setting [7]) is -2%; in test [3] (setting [8]) it was 1%; in test [3] (at 50.0 µM) it was -1.3%; in test [4] (setting [7]) it was -2%; in test [4] (setting [8]), -7%; in test [4] (at 50.0 µM) it was 8.4%. For the same compound, the growth inhibition is -3% in test [5] (setting [7]); -5% in test [5] (setting [8]); -4.2% in test [5] (at 50.0 µM); 4% in test [6] (setting [7]); 1% in test [6] (setting [8]); 0.15% in test [6] (at 50.0 µM).

Consider `N#CCC(=O)N/N=C(/CC1(O)C(=O)Nc2c(Cl)cc(Cl)cc21)c1ccccc1` (configuration not stated), for which the growth inhibition is 2% in test [1] (setting [7]); 35% in test [1] (setting [8]); 69.4% in test [1] (at 50.0 µM); 10% in test [2] (setting [7]); 43% in test [2] (setting [8]); 59.6% in test [2] (at 50.0 µM). For the same compound, the growth inhibition was -1% in test [3] (setting [7]); -6% in test [3] (setting [8]); 71.1% (active) in test [3] (at 50.0 µM); -7% in test [4] (setting [7]); 23% in test [4] (setting [8]); -20% in test [4] (at 50.0 µM). In addition, the growth inhibition in test [5] (setting [7]) is 3%; in test [5] (setting [8]) it was 22%; in test [5] (at 50.0 µM), 26.4%; in test [6] (setting [7]) it was 5%; in test [6] (setting [8]) it was 16%; in test [6] (at 50.0 µM), 75.2% (active).

`CN(C)C(=O)/N=c1\ss/c(=N\C(=S)N(C)C)n1-c1ccccc1`: the growth inhibition in test [1] (setting [7]) was -1%; in test [1] (setting [8]), 78% (active); in test [1] (at 50.0 µM) it was 68.2%; in test [2] (setting [7]) it was -9%; in test [2] (setting [8]), 56%; in test [2] (at 50.0 µM), 45.8%. Besides, the growth inhibition in test [3] (setting [7]) is 4%; in test [3] (setting [8]) it was 95% (active); in test [3] (at 50.0 µM), 72% (active); in test [4] (setting [7]) it was -17%; in test [4] (setting [8]), 29%; in test [4] (at 50.0 µM), 41.6%. Moreover, the growth inhibition in test [5] (setting [7]) was -8%; in test [5] (setting [8]), 50%; in test [5] (at 50.0 µM), 68.5%; in test [6] (setting [7]), 9%; in test [6] (setting [8]) it was 92% (active); in test [6] (at 50.0 µM), 62.2%.

With `Cc1ccc(C)c(S(=O)(=O)Nc2c([N+](=O)[O-])cc([N+](=O)[O-])c3ccccc23)c1`, the growth inhibition in test [1] (setting [7]) is 30%; in test [1] (setting [8]), 35%; in test [1] (at 50.0 µM), 85.7% (active); in test [2] (setting [7]), 30%; in test [2] (setting [8]) it was 40%; in test [2] (at 50.0 µM), 86.6% (active). Also, the growth inhibition in test [3] (setting [7]) was 47%; in test [3] (setting [8]), 29%; in test [3] (at 50.0 µM), 87.5% (active); in test [4] (setting [7]) it was 32%; in test [4] (setting [8]) it was 54%; in test [4] (at 50.0 µM) it was 86% (active). Moreover, the growth inhibition in test [5] (setting [7]) was 20%; in test [5] (setting [8]), 30%; in test [5] (at 50.0 µM), 79.8% (active); in test [6] (setting [7]) it was 34%; in test [6] (setting [8]), 59%; in test [6] (at 50.0 µM), 83.6% (active).
